# Tests used:
# [1] = molecular target: Mitogen-activated protein kinase 3 (Homo sapiens) (UniProt P27361); settings: at 1 µM;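 note: values are mean percent inhibition of MAPK3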
# [2] = molecular target: SRSF protein kinase 3 (Homo sapiens) (UniProt Q9UPE1); settings: at 0.1 µM
# [3] = molecular target: SRSF protein kinase 3 (Homo sapiens) (UniProt Q9UPE1); settings: at 1 µM
# [4] = molecular target: Mitogen-activated protein kinase 14 (Homo sapiens) (UniProt Q16539); settings: at 0.1 µM
# [5] = molecular target: Mitogen-activated protein kinase 14 (Homo sapiens) (UniProt Q16539); settings: at 1 µM
# [6] = molecular target: Mitogen-activated protein kinase 11 (Homo sapiens) (UniProt Q15759); settings: at 0.1 µM
# [7] = molecular target: Mitogen-activated protein kinase 11 (Homo sapiens) (UniProt Q15759); settings: at 1 µM
# [8] = molecular target: T1, Mitogen-activated protein kinase 13 (Homo sapiens) (UniProt O15264); settings: at 0.1 µM
# T1 sequence (whole entry): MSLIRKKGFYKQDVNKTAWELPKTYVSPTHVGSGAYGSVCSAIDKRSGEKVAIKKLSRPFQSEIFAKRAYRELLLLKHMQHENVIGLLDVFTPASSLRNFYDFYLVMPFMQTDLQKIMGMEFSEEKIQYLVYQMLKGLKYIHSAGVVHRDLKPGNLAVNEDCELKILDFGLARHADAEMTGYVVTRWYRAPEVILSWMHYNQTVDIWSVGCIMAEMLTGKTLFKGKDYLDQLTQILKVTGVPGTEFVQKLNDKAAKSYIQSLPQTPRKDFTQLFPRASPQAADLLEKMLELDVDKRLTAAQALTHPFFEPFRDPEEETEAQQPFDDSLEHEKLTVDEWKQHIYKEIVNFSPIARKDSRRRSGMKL
# [9] = molecular target: T1, Mitogen-activated protein kinase 13 (Homo sapiens); settings: at 1 µM
# [10] = molecular target: T2, Mitogen-activated protein kinase 12 (Homo sapiens) (UniProt P53778); settings: at 0.1 µM
# T2 sequence (whole entry): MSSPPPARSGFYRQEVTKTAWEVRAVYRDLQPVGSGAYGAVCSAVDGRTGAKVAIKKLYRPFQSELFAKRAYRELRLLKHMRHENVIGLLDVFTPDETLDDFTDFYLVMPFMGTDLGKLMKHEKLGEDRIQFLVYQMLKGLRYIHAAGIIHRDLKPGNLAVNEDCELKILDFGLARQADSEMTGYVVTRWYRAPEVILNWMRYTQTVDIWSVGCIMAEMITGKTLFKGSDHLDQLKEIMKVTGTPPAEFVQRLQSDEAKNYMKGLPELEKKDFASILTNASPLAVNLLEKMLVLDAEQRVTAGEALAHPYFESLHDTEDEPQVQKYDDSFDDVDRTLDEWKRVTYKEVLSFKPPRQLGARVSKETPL
# [11] = molecular target: T2, Mitogen-activated protein kinase 12 (Homo sapiens); settings: at 1 µM
# [12] = molecular target: SRSF protein kinase 1 (Homo sapiens) (UniProt Q96SB4); settings: at 0.1 µM
# [13] = molecular target: SRSF protein kinase 1 (Homo sapiens) (UniProt Q96SB4); settings: at 1 µM
# [14] = molecular target: Phosphatidylinositol 4,5-bisphosphate 3-kinase catalytic subunit alpha isoform (Homo sapiens) (UniProt P42336); settings: at 0.1 µM
# [15] = molecular target: Phosphatidylinositol 4,5-bisphosphate 3-kinase catalytic subunit alpha isoform (Homo sapiens) (UniProt P42336); settings: at 1 µM
# [16] = molecular target: T3, Phosphatidylinositol 4,5-bisphosphate 3-kinase catalytic subunit delta isoform (Homo sapiens) (UniProt O00329); settings: at 0.1 µM
# T3 sequence (whole entry): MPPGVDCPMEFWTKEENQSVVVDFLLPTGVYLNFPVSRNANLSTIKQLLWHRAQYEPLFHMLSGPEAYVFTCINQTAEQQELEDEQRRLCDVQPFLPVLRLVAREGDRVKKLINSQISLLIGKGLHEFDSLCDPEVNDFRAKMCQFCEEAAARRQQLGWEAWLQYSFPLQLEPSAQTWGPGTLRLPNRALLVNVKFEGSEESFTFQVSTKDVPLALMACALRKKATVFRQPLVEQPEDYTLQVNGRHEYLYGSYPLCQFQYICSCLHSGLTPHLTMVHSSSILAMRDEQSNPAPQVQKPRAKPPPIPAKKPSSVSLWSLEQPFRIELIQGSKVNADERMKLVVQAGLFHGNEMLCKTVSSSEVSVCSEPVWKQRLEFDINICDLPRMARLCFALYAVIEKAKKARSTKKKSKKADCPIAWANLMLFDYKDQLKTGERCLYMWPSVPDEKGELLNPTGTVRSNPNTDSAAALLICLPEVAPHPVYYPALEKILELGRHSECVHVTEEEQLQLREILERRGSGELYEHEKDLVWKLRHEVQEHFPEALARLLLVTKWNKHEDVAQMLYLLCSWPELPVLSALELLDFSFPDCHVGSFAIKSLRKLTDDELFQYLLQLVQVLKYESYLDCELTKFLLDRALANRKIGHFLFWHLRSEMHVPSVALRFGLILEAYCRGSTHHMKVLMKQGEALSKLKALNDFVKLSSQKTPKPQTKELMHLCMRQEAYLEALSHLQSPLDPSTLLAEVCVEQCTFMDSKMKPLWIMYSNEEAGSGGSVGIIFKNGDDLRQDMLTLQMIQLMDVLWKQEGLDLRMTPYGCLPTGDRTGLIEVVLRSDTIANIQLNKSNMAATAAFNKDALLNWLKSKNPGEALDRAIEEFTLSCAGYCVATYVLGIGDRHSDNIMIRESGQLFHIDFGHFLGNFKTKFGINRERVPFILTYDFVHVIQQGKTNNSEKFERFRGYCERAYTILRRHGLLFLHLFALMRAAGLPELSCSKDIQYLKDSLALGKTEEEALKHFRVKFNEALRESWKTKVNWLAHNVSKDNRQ
# [17] = molecular target: T3, Phosphatidylinositol 4,5-bisphosphate 3-kinase catalytic subunit delta isoform (Homo sapiens); settings: at 1 µM
# [18] = molecular target: Phosphatidylinositol 4-kinase beta (Homo sapiens) (UniProt Q9UBF8); settings: at 0.1 µM
# [19] = molecular target: Phosphatidylinositol 4-kinase beta (Homo sapiens) (UniProt Q9UBF8); settings: at 1 µM
# [20] = molecular target: Sphingosine kinase 1 (Homo sapiens) (UniProt Q9NYA1); settings: at 0.1 µM;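 note: mean percent inhibition of SPHK1 activity, measured within the GSK PKIS screening panel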
# Sequence of Sphingosine kinase 1 (Homo sapiens) (Q9NYA1 whole entry): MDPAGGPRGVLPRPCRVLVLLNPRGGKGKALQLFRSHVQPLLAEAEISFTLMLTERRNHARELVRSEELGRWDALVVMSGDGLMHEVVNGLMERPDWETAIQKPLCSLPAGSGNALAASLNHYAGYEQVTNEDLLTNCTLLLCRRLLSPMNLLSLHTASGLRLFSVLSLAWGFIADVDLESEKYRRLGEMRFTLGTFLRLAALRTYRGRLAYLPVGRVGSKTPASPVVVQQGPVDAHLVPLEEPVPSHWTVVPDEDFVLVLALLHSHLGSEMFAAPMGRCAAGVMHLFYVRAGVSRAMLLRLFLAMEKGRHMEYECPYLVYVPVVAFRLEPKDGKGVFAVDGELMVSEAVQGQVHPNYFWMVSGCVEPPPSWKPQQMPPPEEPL
# Sequence of SRSF protein kinase 3 (Homo sapiens) (Q9UPE1 whole entry): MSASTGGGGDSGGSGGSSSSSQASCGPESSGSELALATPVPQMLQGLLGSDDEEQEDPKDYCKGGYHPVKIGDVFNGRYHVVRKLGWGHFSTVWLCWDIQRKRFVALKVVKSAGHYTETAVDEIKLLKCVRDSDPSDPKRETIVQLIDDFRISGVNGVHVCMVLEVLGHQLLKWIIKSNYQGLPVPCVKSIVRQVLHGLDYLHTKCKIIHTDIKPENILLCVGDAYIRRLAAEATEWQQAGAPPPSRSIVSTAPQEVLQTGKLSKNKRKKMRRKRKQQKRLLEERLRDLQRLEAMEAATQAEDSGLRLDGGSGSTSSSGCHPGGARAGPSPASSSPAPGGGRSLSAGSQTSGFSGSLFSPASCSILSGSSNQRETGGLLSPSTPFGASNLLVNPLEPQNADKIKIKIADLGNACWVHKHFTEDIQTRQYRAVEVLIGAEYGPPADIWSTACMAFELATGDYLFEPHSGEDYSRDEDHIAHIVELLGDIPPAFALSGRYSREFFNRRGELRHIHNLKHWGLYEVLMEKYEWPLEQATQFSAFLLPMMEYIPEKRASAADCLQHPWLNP
# Sequence of Mitogen-activated protein kinase 11 (Homo sapiens) (Q15759 whole entry): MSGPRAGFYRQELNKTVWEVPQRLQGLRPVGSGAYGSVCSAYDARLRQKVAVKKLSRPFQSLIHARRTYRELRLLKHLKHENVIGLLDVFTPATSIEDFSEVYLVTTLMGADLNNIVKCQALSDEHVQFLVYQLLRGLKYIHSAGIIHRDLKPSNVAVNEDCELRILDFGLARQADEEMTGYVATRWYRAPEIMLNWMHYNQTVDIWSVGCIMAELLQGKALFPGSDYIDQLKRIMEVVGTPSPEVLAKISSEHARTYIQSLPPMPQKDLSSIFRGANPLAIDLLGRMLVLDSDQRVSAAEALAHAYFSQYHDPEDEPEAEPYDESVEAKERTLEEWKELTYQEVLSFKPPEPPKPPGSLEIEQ
# Sequence of Mitogen-activated protein kinase 14 (Homo sapiens) (Q16539 whole entry): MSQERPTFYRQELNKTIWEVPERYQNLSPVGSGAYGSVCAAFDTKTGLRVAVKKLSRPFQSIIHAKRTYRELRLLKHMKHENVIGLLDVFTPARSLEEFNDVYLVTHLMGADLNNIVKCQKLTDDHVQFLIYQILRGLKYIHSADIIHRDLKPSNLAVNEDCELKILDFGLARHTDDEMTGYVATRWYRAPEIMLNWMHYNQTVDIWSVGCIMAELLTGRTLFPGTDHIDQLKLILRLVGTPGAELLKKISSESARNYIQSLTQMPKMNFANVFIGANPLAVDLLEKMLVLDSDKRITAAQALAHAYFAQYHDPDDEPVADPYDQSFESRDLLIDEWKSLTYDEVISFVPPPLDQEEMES
# Sequence of SRSF protein kinase 1 (Homo sapiens) (Q96SB4 whole entry, canonical isoform): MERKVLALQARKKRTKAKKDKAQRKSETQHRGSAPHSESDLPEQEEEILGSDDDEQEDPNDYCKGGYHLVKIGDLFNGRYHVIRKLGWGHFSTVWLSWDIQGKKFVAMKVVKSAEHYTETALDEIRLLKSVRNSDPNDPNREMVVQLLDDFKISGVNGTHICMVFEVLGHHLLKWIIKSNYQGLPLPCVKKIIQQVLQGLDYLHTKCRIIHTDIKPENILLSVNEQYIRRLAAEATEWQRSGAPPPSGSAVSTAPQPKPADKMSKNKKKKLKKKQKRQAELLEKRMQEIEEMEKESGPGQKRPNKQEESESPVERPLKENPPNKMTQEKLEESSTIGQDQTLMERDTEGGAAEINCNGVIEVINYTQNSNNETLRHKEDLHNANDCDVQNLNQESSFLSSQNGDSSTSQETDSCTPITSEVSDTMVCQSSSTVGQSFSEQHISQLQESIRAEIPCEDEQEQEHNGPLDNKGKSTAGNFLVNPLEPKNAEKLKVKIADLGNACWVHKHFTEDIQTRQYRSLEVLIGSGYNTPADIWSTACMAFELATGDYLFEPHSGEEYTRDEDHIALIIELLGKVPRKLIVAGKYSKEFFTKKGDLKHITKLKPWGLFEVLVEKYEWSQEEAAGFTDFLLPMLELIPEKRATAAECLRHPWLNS
# Sequence of Mitogen-activated protein kinase 3 (Homo sapiens) (P27361 whole entry): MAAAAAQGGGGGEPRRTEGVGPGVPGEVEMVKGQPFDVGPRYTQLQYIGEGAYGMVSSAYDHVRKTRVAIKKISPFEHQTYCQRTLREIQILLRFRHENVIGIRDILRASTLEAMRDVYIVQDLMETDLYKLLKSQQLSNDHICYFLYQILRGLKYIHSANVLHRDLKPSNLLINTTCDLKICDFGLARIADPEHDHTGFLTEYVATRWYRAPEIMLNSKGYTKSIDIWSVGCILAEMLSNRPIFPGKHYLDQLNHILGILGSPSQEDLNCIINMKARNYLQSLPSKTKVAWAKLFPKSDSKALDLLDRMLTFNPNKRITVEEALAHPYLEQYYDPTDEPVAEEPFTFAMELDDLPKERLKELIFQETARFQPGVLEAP
# Sequence of Phosphatidylinositol 4-kinase beta (Homo sapiens) (Q9UBF8 2-816 limits assumed): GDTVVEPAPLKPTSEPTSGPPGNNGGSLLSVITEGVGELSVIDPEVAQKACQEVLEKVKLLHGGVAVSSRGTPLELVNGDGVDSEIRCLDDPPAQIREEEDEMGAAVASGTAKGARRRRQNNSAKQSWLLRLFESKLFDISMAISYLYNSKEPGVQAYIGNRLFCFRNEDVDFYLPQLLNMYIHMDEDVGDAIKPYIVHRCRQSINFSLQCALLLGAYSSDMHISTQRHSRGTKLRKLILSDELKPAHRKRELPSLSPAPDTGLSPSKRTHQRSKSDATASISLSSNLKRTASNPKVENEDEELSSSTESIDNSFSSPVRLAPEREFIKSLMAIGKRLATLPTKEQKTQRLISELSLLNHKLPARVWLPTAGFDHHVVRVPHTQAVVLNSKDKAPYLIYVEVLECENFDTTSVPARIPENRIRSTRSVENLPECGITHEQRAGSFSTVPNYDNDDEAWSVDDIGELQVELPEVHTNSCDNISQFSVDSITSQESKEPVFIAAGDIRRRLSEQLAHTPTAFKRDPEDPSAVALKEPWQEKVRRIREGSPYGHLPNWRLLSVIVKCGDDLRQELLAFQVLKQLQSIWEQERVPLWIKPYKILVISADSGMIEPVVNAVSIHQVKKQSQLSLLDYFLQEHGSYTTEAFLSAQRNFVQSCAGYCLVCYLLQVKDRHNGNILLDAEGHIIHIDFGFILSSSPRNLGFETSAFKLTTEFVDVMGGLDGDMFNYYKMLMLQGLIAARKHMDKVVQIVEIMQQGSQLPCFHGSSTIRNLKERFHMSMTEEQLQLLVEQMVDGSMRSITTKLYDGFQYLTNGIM
# Sequence of Phosphatidylinositol 4,5-bisphosphate 3-kinase catalytic subunit alpha isoform (Homo sapiens) (P42336 whole entry, canonical isoform): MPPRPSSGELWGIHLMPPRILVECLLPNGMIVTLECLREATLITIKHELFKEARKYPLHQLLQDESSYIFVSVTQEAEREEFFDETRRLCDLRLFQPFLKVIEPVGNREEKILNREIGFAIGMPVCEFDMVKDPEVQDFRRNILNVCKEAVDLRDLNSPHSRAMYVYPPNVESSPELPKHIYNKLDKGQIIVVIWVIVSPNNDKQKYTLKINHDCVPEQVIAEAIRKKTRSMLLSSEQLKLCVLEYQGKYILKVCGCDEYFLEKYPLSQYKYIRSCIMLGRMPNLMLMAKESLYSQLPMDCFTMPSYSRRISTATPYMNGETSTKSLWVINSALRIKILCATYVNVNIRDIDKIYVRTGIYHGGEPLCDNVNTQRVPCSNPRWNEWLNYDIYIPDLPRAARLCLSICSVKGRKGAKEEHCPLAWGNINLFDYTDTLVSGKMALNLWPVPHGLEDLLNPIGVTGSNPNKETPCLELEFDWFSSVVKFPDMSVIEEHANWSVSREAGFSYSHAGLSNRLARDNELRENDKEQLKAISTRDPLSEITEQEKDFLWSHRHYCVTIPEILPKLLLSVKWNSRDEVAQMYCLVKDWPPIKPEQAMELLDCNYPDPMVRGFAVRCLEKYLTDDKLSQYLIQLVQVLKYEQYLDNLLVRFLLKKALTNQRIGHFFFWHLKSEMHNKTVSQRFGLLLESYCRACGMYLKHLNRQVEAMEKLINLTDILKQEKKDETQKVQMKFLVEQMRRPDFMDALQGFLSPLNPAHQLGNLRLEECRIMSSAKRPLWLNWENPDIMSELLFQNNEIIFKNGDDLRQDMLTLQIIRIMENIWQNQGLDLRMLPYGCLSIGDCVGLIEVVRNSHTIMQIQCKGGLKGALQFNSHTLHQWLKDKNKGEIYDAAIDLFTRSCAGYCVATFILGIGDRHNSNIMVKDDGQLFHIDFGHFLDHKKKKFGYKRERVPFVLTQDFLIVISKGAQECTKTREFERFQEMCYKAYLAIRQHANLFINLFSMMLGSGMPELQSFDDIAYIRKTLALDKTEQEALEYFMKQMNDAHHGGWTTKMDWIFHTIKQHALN
SMILES,inhibition [1],inhibition [2],inhibition [3],inhibition [4],inhibition [5],inhibition [6],inhibition [7],inhibition [8],inhibition [9],inhibition [10],inhibition [11],inhibition [12],inhibition [13],inhibition [14],inhibition [15],inhibition [16],inhibition [17],inhibition [18],inhibition [19],inhibition [20]
CC(=O)NCc1cccc(C#Cc2cncnc2Nc2ccc(OCc3cccc(F)c3)c(Cl)c2)c1,2.72%,-1.32%,-1.8%,1.05%,-0.7%,1.26%,-0.84%,-3.33%,0.78%,0.11%,1.37%,-0.72%,-2.28%,-1.17%,0.49%,-1.34%,-0.33%,-4.32%,-2.4%,2.94%
CCN1CCC(CC(=O)Nc2n[nH]c3nnc(-c4cccc(F)c4F)cc23)CC1,2.9%,-0.22%,0.53%,1.3%,1.76%,2.75%,4.66%,1.08%,0.01%,1.4%,1.97%,-2.57%,-3.98%,3.38%,2.58%,2.16%,1.94%,2.58%,-1.91%,0.09%
CCn1c(-c2nonc2N)nc2cnc(Oc3cccc(NC(=O)c4ccc(N(C)C)cc4)c3)cc21,1.36%,-1.98%,-3.41%,-0.32%,8.29%,1.19%,1.94%,-1.13%,2.57%,0.02%,1.5%,-1.72%,-1.86%,-0.72%,0.76%,0.62%,1.65%,-0.87%,2.47%,-2.61%
COc1cc(Nc2nccc(Nc3ccc4c(C)n[nH]c4c3)n2)cc(OC)c1OC,2.18%,1.08%,0.79%,4.78%,10%,2.04%,6.13%,3.72%,4.71%,-0.26%,1.69%,-2.15%,-3.51%,1.57%,3.03%,2.45%,21.3%,3.96%,4.89%,-0.37%
NS(=O)(=O)c1ccc(N/N=C2\C(=O)Nc3ccc4ncccc4c32)cc1,30.9%,-0.65%,-0.87%,0.75%,12.3%,7.81%,26.7%,0.25%,10%,3.34%,18.9%,-3.05%,-3.18%,1.35%,7.38%,1.9%,8.23%,1.16%,0.49%,-2.17%
CCCN(CCS(C)(=O)=O)Cc1ccc(-c2ccc3ncnc(Nc4ccc(OCc5cccc(F)c5)c(Cl)c4)c3c2)o1,2.62%,-1.91%,-0.61%,10.4%,4.25%,0.78%,0.65%,4.35%,2.64%,0.9%,1.28%,-1.14%,-0.67%,0.82%,4.19%,0.06%,6.07%,1.73%,0.08%,7%
CC(=O)Nc1cccc(C#Cc2cncnc2Nc2ccc(OCc3cccc(F)c3)c(Cl)c2)c1,3.68%,1.32%,-0.25%,3.3%,5.63%,0.27%,1.34%,2.42%,2.73%,0.58%,1.97%,-1.41%,-3.44%,1.85%,1.66%,2.58%,0.8%,-0.32%,-1.07%,-0.47%
FC(F)(F)c1cccc(-c2nn3ncccc3c2-c2ccnc(Nc3ccc4c(c3)OCCO4)n2)c1,2.04%,-0.87%,-0.58%,30%,73.7%,14.1%,52.2%,0.07%,3.46%,3.07%,2.93%,-2.68%,-5.33%,1.87%,3.02%,1.36%,4%,-4.9%,3.59%,-1.16%
CCn1cc(-c2ccnc3[nH]ccc23)c(-c2cccc(NC(=O)Nc3ccc(OCc4ccccc4)cc3)c2)n1,0.79%,-1.98%,-1.89%,0.81%,1.53%,5.07%,3.29%,-0.53%,-2.06%,-1.09%,-0.76%,-3.33%,-4.16%,-0.66%,0.08%,-0.3%,1.17%,2.47%,-1.05%,-0.21%
Clc1ccc(-c2nn3ncccc3c2-c2ccnc(Nc3ccccc3)n2)cc1,0.24%,-0.67%,-1.16%,46.5%,82.8%,13.1%,58.8%,0.09%,1.39%,2.11%,1.71%,-1.15%,-1.1%,2.48%,5.33%,4.92%,7.17%,-0.39%,0.11%,0.81%
CNC(=O)c1cc(-c2ccc(F)cc2)cc(-c2ccc(S(=O)(=O)N3CCCC3)cc2)c1N,1.92%,-1.6%,-0.52%,4.95%,4.5%,1.39%,3.19%,3.39%,2.91%,2.77%,2.47%,-2.58%,-1.56%,2.34%,1.39%,0.79%,1.11%,-2.09%,1.93%,-0.85%
CN1CCC(n2cnc(-c3ccc(F)cc3)c2-c2ccnc(Nc3ccccc3)n2)CC1,6.33%,0.1%,-0.07%,84.1%,90.8%,50.7%,81.4%,3.08%,22.5%,3.56%,9.03%,-1.25%,-1.27%,1.36%,1.8%,-0.07%,4.79%,-0.93%,1.36%,1.77%

# Source: ChEMBL document CHEMBL1961873, “Compounds: GSK PKIS; Assays: Nanosyn kinase panel” (2012)
